Test results: PubChem BioAssay (NCATS)
Inconclusive results are not listed. Entries that show only a call come without a potency. Activity calls are given as the source filed them. The call rests on the fitted dose curve; in most records, active means well fitted inhibition curve with a large enough effect; inconclusive means small, poorly fitted or top-dose-only effect; inactive means flat fitted curve, though single readings scatter.

Test system: ECU
Assay: qHTS profiling for inhibitors of Plasmodium falciparum proliferation (AID 504749); further: nearly all actives have a fitted effect of over 60% in size
Conditions: P. falciparum in erythrocytes, SYBR Green DNA, 72 h; series mostly up to 28.7 µM
Outline: (§1)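 Three-day growth assay of blood-stage parasites in erythrocytes (0.3% parasitemia, 2.5% hematocrit) at 37 C, 5% CO2, quantified by SYBR Green DNA staining after overnight detergent lysis.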
Potency means the concentration at half of the fitted maximal effect.

Compound	Potency
CCCN1CCCC2Cc3nc(N)ncc3CC21 (configuration not stated)	inactive
COc1ccc2c3c1O[C@H]1[C@@H](O)C=C[C@H]4C(C2)NCCC341 (some centres not stated)	inactive
CCCCCC(O)C1C(=O)OC(C)C(O)\C=C/C=C\C=C/C=C\C=C(\C)C(O)C(O)C(O)CC(O)CC(O)CC(O)CC(O)CC1O (configuration not stated)	inactive
CCCCCc1cc(O)c2c(c1)OC(C)(C)C1CC=C(C)CC21 (configuration not stated)	2000 nM (active)

Test system: FAB9
Assay: as above
Conditions: P. falciparum in erythrocytes, SYBR Green DNA, 72 h; series mostly up to 28.7 µM
Outline: as §1

Compound	Potency
C[C@H](N)Cc1ccccc1	inactive
C[C@]12C=CC(=O)C=C1CC[C@@H]1C2CC[C@]2(C)OC(=O)CCC12 (some centres not stated)	inactive
OCC(O)[C@H]1O[C@@H]2O[C@H](C(Cl)(Cl)Cl)O[C@@H]2[C@H]1O (some centres not stated)	inactive
CC1(C)[C@@H](C=C(Cl)Cl)[C@@H]1C(=O)OCc1c(F)c(F)cc(F)c1F	inactive
CC1(C)S[C@@H]2[C@H](N)C(=O)N2C1C(=O)O (some centres not stated)	inactive
C=C1Nc2ccccc2C(=O)N1c1ccccc1C	inactive
CC1OC(O[C@H]2C[C@@H](O)[C@]3(CO)[C@@H]4C(CC[C@]3(O)C2)[C@@]2(O)CC[C@H](C3=CC(=O)OC3)[C@@]2(C)C[C@H]4O)C(O)C(O)C1O (some centres not stated)	inactive
O=[N+]([O-])OC1CO[C@H]2C(O[N+](=O)[O-])COC12 (some centres not stated)	inactive
CCOC(=O)/C=C(C)/C=C/CC(C)CCCC(C)C (configuration not stated)	inactive
[S]=[Sb][S][Sb]=[S]	inactive
CN1C2CCC1C(C(=O)O)C(OC(=O)c1ccccc1)C2 (configuration not stated)	inactive
C[C@@H]1CC[C@H]2[C@@H](C)C(=O)O[C@@H]3OC4(C)CC[C@@H]1C32OO4 (some centres not stated)	7.9 nM (active)
Cc1ccc2c(c1)[C@@H]1CN(C)CC[C@H]1N2	inactive
